From PubChem BioAssay (NCATS) come the findings set out here.

Experiment [1] in a line: Viability qHTS for spleen associated tyrosine kinase inhibitor (SYKi) drug resistant MV4-11 cells (AID 1963824). Further: nearly all actives have a fitted effect of over 35% in size. Put shortly: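 SYK-inhibitor-resistant MV4-11 AML cells were seeded at 500 per well onto compound and cultured 72 hours (37 °C, 5% CO2). CellTiter-Glo was then added, and after 10 min at room temperature, luminescence gave viability.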
(In general: Quantitative high-throughput screening tests each substance at several concentrations.)

The nature of experiment [2]: Quantitative highthroughput screen to assess conditional lethalithy of SEM cells grown in Human Plasma-Like Medium with dialyzed fetal bovine serum (HPLM+ds) (AID 1963882). Further: nearly all actives have a fitted effect of over 35% in size. On Viability: series mostly up to about 46 µM. The essentials:
(§1)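 Each medium arm—HPLM with 10% dialyzed FBS, or RPMI1640 with 5 mM glucose and 10% untreated or dialyzed FBS—was screened against an 11-point, 3-fold compound titration for 48 h at 37 °C, with CellTiter-Glo luminescence as endpoint.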

The nature of experiment [3]: Cellular viability qHTS for adrenocortical cancer (ACC) cell line SW-13 (AID 1963989). Further: nearly all actives have a fitted effect of over 65% in size.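 On activity (max response): cells grown in serum-free medium with ITS supplement; on the % scale 0 is the no-effect control and ±100 the full control effect.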 The conditions noted are these: SW-13 ACC cells viability, CellTiter-Glo, 48 h; activity (max response): hits give low values. Put shortly:
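Luminescent ATP read-out (CellTiter-Glo, 20 min at room temperature) measured metabolically competent SW-13 cells after 48 h compound treatment. Final concentrations spanned up to 46 uM; bortezomib served as positive control.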

Experiment [4] is described as follows: Quantitative highthroughput screen to assess conditional lethalithy of P12 Ichikawa cells grown in Human Plasma-Like Medium with dialyzed fetal bovine serum (HPLM+ds) (AID 1963879). Further: nearly all actives have a fitted effect of over 35% in size. The conditions noted are these: Potency: viability. Put shortly:
as §1

The nature of experiment [5]: Quantitative highthroughput screen to assess conditional lethalithy of P12 Ichikawa cells grown in RPMI1640 with dialyzed fetal bovine serum (RPMI+ds) (AID 1963880). Further: nearly all actives have a fitted effect of over 35% in size. The conditions noted are these: Potency: P12-Ichikawa viability. Put shortly: as §1
Experiment [6] in a line: Quantitative highthroughput screen to assess conditional lethalithy of P12 Ichikawa cells grown in RPMI1640 with untreated serum (RPMI+s) (AID 1963881). Further: nearly all actives have a fitted effect of over 35% in size. The following applies: Potency: viability. The essentials:
as §1

The nature of experiment [7]: Quantitative highthroughput screen to assess conditional lethalithy of SEM cells grown in RPMI1640 with unreated serum (RPMI+s) (AID 1963883). Further: nearly all actives have a fitted effect of over 35% in size.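 On Viability: 100% = DMSO wells and 0% = empty wells without cells.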 Put shortly:
as §1

Experiment [8] in a line: Quantitative highthroughput screen to assess conditional lethalithy of SEM cells grown in RPMI1640 with dialyzed fetal bovine serum (RPMI+ds) (AID 1963884). Further: nearly all actives have a fitted effect of over 35% in size.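 On Viability: series mostly up to about 46 µM; 100% = DMSO control wells and 0% = empty wells without cells.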 The essentials:
as §1

A short description of experiment [9]: Cellular viability qHTS for adrenocortical cancer (ACC) cell line NCI-H295R (AID 1963990). Further: nearly all actives have a fitted effect of over 60% in size. Put shortly:
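IC50 and maximal efficacy derive from four-parameter logistic modelling of titration curves, with reads scaled between DMSO-only wells (0%) and doxorubicin hydrochloride (100% inhibition). Compounds spanned up to 46 uM over 48 h.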

Experiment [10] can be described thus: Quantitative highthroughput screen to assess conditional lethalithy of NOMO1 cells grown in Human Plasma-Like Medium with dialyzed fetal bovine serum (HPLM+ds) (AID 1963878). Further: nearly all actives have a fitted effect of over 35% in size. Put shortly: as §1

“And” between values parts separate entries of the source, which are not always exact repeats. Equal values may be shown once. Results filed as inconclusive are left out. The source made the active and inactive calls. The call rests on the fitted dose curve; in most records, active means well fitted curve in the direction sought with a large enough effect; inconclusive means small, poorly fitted or top-dose-only effect, or another doubt; inactive means no such curve, though single readings can be large; an effect the other way counts as inactive or inconclusive.
Potency means the concentration at half of the fitted maximal effect.

For the compound `O=C(CCCN1CCN(c2ccc(F)cc2)CC1)NC1c2ccccc2CSc2ccccc21` (stereo not drawn), the Potency in [1] is 14.6 µM (active). Also, the Potency entry in experiment [2] was “inactive”. Further, the activity (max response) in experiment [3] is -20.8% (inactive).

Consider `Cc1cc(C(=O)N2CCN(c3cccc(Cl)c3)CC2)n(-c2ccccc2)n1`, for which the Potency is 1.46 µM (active) in [1]; 1.48 µM (active) in experiment [4]; 2.96 µM (active) in experiment [5]; 3.32 µM (active) in experiment [6]; 2.64 µM (active) in experiment [7]; 1.87 µM (active) in experiment [8]. Besides, the Potency in experiment [3] is 0.355 µM (active); in [9], 447 nM (active).

As to `N#CNC(=NCCCCCCOc1ccc(Cl)cc1)Nc1ccncc1`, the Potency in [1] is 0.0042 µM (active); in [5], 0.0019 µM (active); in experiment [6] it was 0.0026 µM (active); in experiment [3], 0.0398 µM (active); in experiment [9], 15.8 nM (active). In addition, the Potency entry in experiment [2], in [7] and in experiment [8] was “inactive” throughout.

`Cc1cc(-c2cnn3c(NCC4CC(C)(O)C4)cc(Oc4cccnc4)nc23)ccc1C(=O)NC1CC1` (stereo not drawn): the Potency in experiment [1] is 0.118 µM (active). Moreover, the activity (max response) in [3] was -6.44% (inactive).

Consider `C1CCC(C(CC2CCCCN2)C2CCCCC2)CC1` (stereo not drawn), for which the Potency in experiment [1] was 2.95 µM (active); in experiment [2] it was 14.8 µM (active); in experiment [7], 11.8 µM (active); in [3], 7.08 µM (active); in experiment [9], 7080 nM (active).

For the compound `O=C(Nc1ncc(-c2cc(C(F)F)nn2-c2c(Cl)cccc2Cl)s1)C1CC1`, the Potency was 0.372 µM (active) in [1]; 0.935 µM (active) in experiment [4]; 1.18 µM (active) in [5]; 0.935 µM (active) in [6]; 1.32 µM (active) in experiment [2]; 1.18 µM (active) in experiment [7]. The values for the Potency in [8] and in experiment [3] were 1.32 µM (active) and 0.316 µM (active), respectively.

Take `COc1ccc2c(c1)CC[C@@H](CN(C)CC(=O)O)[C@H]2c1ccccc1`: the Potency entry in [1] and in experiment [9] was “inactive” throughout. For the same compound, the Potency is 2.64 µM (active) in [4], 2.64 µM (active) in experiment [6], 2.35 µM (active) in experiment [2] and 2.64 µM (active) in [7]. The activity (max response) in [3] was 12.6% (inactive).

With `CC(=O)c1c(C)c2cnc(Nc3ccc(N4CCNCC4)cn3)nc2n(C2CCCC2)c1=O`, the Potency is 184 nM (active) and 5.25 µM (active) in [1]; 4.69 µM (active) in experiment [7]; 5.26 µM (active) in [8]; 25100 nM (active) in [9].

In the case of `COc1ccc(C=Cc2cc(OC)c(OC)c(OC)c2)cc1NC(=O)[C@H](N)CO`, the Potency is 0.0417 µM (active) in experiment [1]; 0.0296 µM (active) in experiment [4]; 0.0166 µM (active) in experiment [6]; 0.0264 µM (active) in [2]; 0.0209 µM (active) in experiment [7]; 0.0296 µM (active) in [8]. The Potency in [3] is 0.126 µM (active); in experiment [9], 199 nM (active).

In the case of `Cc1c(C(=O)NN2CCCCC2)nn(-c2ccc(Cl)cc2Cl)c1-c1ccc(Cl)cc1`, the Potency in experiment [1] is 23.7 µM (active); in experiment [5] it was 3.32 µM (active); in experiment [3] it was 28.2 µM (active); in [9] it was 20.6 µM (active) and 28.2 µM (active). Further, the Potency result in [2], in experiment [7] and in experiment [8] was “inactive” each time.

Consider `Nc1ncnc2c1nc(Cl)n2[C@@H]1O[C@H](CO)[C@@H](O)[C@@H]1O`, for which the Potency in experiment [1] is 2.95 µM (active); in [2], 11.8 µM (active); in experiment [7], 14.8 µM (active); in experiment [8] it was 8.33 µM (active).

Take `COc1cc(NS(C)(=O)=O)ccc1Nc1c2ccccc2nc2ccccc12`: the figures for the Potency in [1] and in experiment [3] were 0.468 µM (active) and 5.62 µM (active), respectively.

With `O=C(O)CCCCC(CCSCc1ccccc1)SCc1ccccc1` (stereo not drawn), the Potency was 13.2 µM (active) in experiment [1] and 14.8 µM (active) in experiment [4]. Also, the Potency result in [7] and in [8] was “inactive” each time. The activity (max response) in experiment [3] was -7.05% (inactive).

As to `CC1(COc2ccc3c(c2)ncn3-c2ccc3cccc(N4CCC(N)CC4)c3n2)COC1`, the Potency in experiment [1] was 11.6 nM (active) and 10.5 nM (active); in experiment [4] it was 10.5 µM (active); in experiment [7], 0.0209 µM (active); in [3] it was 25.1 µM (active).

On to `Cc1cc(-c2ccc(CC(=O)Nc3ccc(-c4cccnc4)cc3)cc2)ccn1`, for which the Potency is 11.8 µM (active) in [1]; 6.62 µM (active) in [4]; 16.6 µM (active) in [6]; 6.62 µM (active) in [2]; 10.5 µM (active) in experiment [7]; 8.33 µM (active) in [8]. The activity (max response) in experiment [3] was -19.6% (inactive). For the same compound, the Potency entry in experiment [9] is “inactive”.

Consider `NC(=O)c1cc(F)cc2c1C(=O)N(C1CCN(C3CCC(F)(F)CC3)CC1)C2`, for which the Potency result in [1] is “inactive”. In addition, the activity (max response) in experiment [3] was -0.81% (inactive).

With `Cc1cc(Nc2cc(NC(=O)c3c(Cl)cccc3Cl)ccn2)nc(N)n1`, the Potency in experiment [1] is 0.164 µM (active); in experiment [5], 1.18 µM (active); in experiment [8], 1.05 µM (active); in experiment [9], 7080 nM (active).

`CCCCCCCCCCCC(CC1OC(=O)C1CCCCCC)OC(=O)C(CC(C)C)NC=O` (stereo not drawn): the Potency in experiment [1] was 3.72 µM (active); in experiment [4], 20.9 µM (active); in experiment [5], 23.5 µM (active); in [2], 18.7 µM (active); in [7] it was 5.9 µM (active); in [8], 11.8 µM (active). The activity (max response) in [3] was 11.6% (inactive). Besides, the Potency result in experiment [9] is “inactive”.

With `NS(=O)(=O)c1cc2c(cc1Cl)CN(C1CCCCC1)C2=O`, in [1], the Potency entry is “inactive”. Also, the activity (max response) in experiment [3] was 0.796% (inactive).

As for `CCOC(=O)[C@H](CCc1ccccc1)N[C@H]1CCc2ccccc2N(CC(=O)O)C1=O`, the Potency in experiment [1] and in experiment [10] was 16.6 µM (active) in each case. Moreover, in experiment [3], the activity (max response) was -3.37% (inactive). In addition, the Potency entry in experiment [9] was “inactive”.
